Experimental data from PubChem BioAssay AID488841 (Sanford-Burnham Center for Chemical Genomics, 2010).
The campaign covered roughly 1,400 compounds. About 380 (27%) were called active. This is one part of the list. Unmarked numbers belong to inactive results.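 Rule for the calls: active = mean inhibition above 50% across duplicate retests at 10 µM; inactive = the rest.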

Assay: inhibition of NALP1/ASC/caspase-1 reporter signal in yeast, confirmation, NALP1 inhibitor project, S. cerevisiae, luminescence, single concentration (AID 488841);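 note: plate controls were DMSO in galactose medium for no effect and cells in plain SD medium for full effect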
Conditions: S. cerevisiae NALP1/ASC/Caspase-1 reporter, beta-gal luminescence; at 10 µM; stronger effect = higher value

For `Cc1nc(N)sc1N=Nc1ccc(Br)cc1`, the inhibition was 50.6% (active).
With `Cc1ccc2occ(C(=O)c3ccco3)c(=O)c2c1` the inhibition was 58.4% (active).
For `O=C1c2cccc(O)c2C(=O)c2c(O)cccc21`, the inhibition was 62.8% (active).
In the case of `C=CCOc1ccc2ccccc2c1/C=N/O`, the inhibition is reported as 52.7% (active).
In the case of `CCOc1ccccc1N1CCN(C(=O)CCCc2nc3ccccc3s2)CC1`, the inhibition is reported as 52.9% (active).
For `O=C(/C=C/c1ccc2c(c1)OCCCO2)c1ccccc1O`, the inhibition was 61.6% (active).
With `CCOC(=O)/C(=C/c1ccc(OC(=O)c2ccccc2)cc1)C(C)=O` the inhibition was 55.4% (active).
With `C=CCNC(=O)/C(C#N)=C/c1c(C)nn(-c2ccccc2)c1Cl` the inhibition was 60.3% (active).
For `Cc1nn(-c2ccccc2)c(Cl)c1/C=C(\C#N)C(=O)NC(C)C`, the inhibition was 55.2% (active).
With `O=C1c2ccsc2SCCN1Cc1c(Cl)cccc1Cl` the inhibition was 53.7% (active).
With `CNC(=O)c1nnsc1S(=O)(=O)c1ccc(Cl)cc1` the inhibition was 86.2% (active).
With `CCCNC(=O)c1nnsc1S(=O)(=O)c1ccc(Cl)cc1` the inhibition was 95% (active).
In the case of `CCC(C)NC(=O)c1cc2cc3ccc(OC)cc3nc2s1` (stereo unspecified), the inhibition is reported as 54.9% (active).
For `CCOc1ccc(S(=O)(=O)N2c3ccccc3CC2C)cc1` (stereo unspecified), the inhibition was 54.5% (active).
For `COC(=O)c1sccc1NC(=O)c1csc(C)c1`, the inhibition was 54% (active).
With `CC(C)(C)OC(=O)NCCCCCc1nnc(SCc2ccccc2)o1` the inhibition was 56.6% (active).
For `CCOC(=O)Nc1cccc(Nc2ccccc2)c1`, the inhibition was 52.2% (active).
For `c1ccc(-c2nc3cc4ccccc4cc3[nH]2)nc1`, the inhibition was 73.2% (active).
For `COCCCN(CCCN)Cc1ccco1`, the inhibition was 73.2% (active).
With `CCN(CC)c1ccc(/C=C2/SC(=O)N(C(C)C)C2=O)o1` the inhibition was 65.5% (active).
In the case of `O=C(N/N=C/c1ccc2c(c1)OCO2)c1cccs1`, the inhibition is reported as 51.4% (active).
With `Cn1nc(-c2ccc(Cl)cc2)nc2c(=O)n(C)c(=O)nc1-2` the inhibition was 97.7% (active).
With `Cc1cc(C)n(C(C[N+](=O)[O-])c2ccc(Cl)cc2)n1` (stereo unspecified) the inhibition was 92% (active).
For `Fc1ccccc1-c1ccc(/C=N/Nc2nc3ccccc3[nH]2)o1`, the inhibition was 60.4% (active).
For `CCOC(=O)c1ccc(NC(=O)CC2Sc3ncnn3C2=O)cc1` (stereo unspecified), the inhibition was 70.7% (active).
With `COc1ccc(NC(=O)CC2Sc3ncnn3C2=O)cc1` (stereo unspecified) the inhibition was 59% (active).

In order of rising inhibition:
1. COc1ccc(CCNC(=O)C2CCN(S(=O)(=O)c3ccc(Cl)cc3)CC2)cc1OC  5.6%
2. CCOC(=O)c1sc(NC(=O)Nc2cccc(Cl)c2)cc1C  5.75%
3. CC(=O)/C=C/n1c(=S)oc2ccccc21  6.85%
4. Oc1ccccc1C1N=C(c2ccccc2)NC(c2ccccc2)=N1  16.1%
5. CCN(CC)S(=O)(=O)c1ccc(NS(=O)(=O)c2cccs2)cc1  16.4%
6. Cn1nc(-c2ccccc2)c(-c2nc(-c3ccc(Cl)cc3)no2)c1Cl  16.6%
7. O=C1C2C3C=CC(C2C(=O)N1CCCO)C1C2C(=O)N(CCCO)C(=O)C2C31 (stereo unspecified)  17.4%
8. CC(C)(C)C(=O)NC1CCN(S(=O)(=O)c2ccc(C(F)(F)F)cc2)CC1  18.1%
9. CCOC(=O)c1ccc(NC(=O)c2nccnc2C(=O)O)cc1  18.4%
10. COc1ccccc1NC(=O)Nc1ccc2c(c1)nnn2C  18.6%
11. CCOC(=O)C1C(=O)Oc2ccc3ccccc3c2C1C1CCOC1=O (stereo unspecified)  19.4%
12. CC1CCCC(C)N1C(=O)CN1CCN(c2nc(-c3ccc(F)cc3)cs2)CC1 (stereo unspecified)  19.6%
13. CCCCNc1nc2ccccc2[nH]1  20.4%
14. CCOc1cc(/C=N/NC(=O)c2nn(C)cc2Br)ccc1OCc1ccccc1Cl  20.8%
15. COCc1cc(=O)[nH]c(/N=C(\N)Nc2cccc(C)c2)n1  21.6%
16. COc1ccc(NC(=S)N(C(C)C)C2CCN(C(C)C)CC2)cc1Cl  21.6%
17. CCCSc1nnc(C(C)C)n1N  21.8%
18. O=C(CSc1ncn[nH]1)NC12CC3CC(CC(C3)C1)C2  22.3%
19. COC(=O)c1sccc1N/N=C(\C)c1ccc(F)c(Cl)c1  22.3%
20. CC(C)Cc1nnc(NC(=O)CSc2nc(N)cc(=O)[nH]2)s1  23.4%
21. COc1ccc(OC)c(NC(=O)c2sc3nc(Cc4ccccc4)cc(C(F)(F)F)c3c2N)c1  23.5%
22. Cc1ccc(C(=O)/C=C/c2ccc3c(c2)OCO3)o1  23.9%
23. CN1C(=O)CSc2ccc(NC(=O)N3CCN(c4ccccn4)CC3)cc21  24%
24. CC(=O)C1=C(O)C(=O)N(CCC(=O)O)C1c1ccc(Cl)cc1Cl (stereo unspecified)  24.1%
25. N#Cc1cccc(N=Cc2c(O)ccc3ccccc23)c1  24.8%
26. CCOC(=O)c1c(C)n(C)c2cc(-c3ccc(C)cc3)c(O)cc12  24.9%
27. O=C(N/N=C/c1ccc2nccnc2c1)c1ccccc1O  25.7%
28. O=C(CCNc1n[nH]c(=O)[nH]c1=O)N/N=C/c1ccc(C(F)(F)F)cc1  26.9%
29. O=C(CN(Cc1ccccc1)S(=O)(=O)c1ccc(S(=O)(=O)N2CCOCC2)cc1)Nc1ccccc1  27.6%
30. COC(=O)COc1ccc(S(=O)(=O)NCCC2=CCCCC2)cc1Cl  28.2%
31. COc1ccc(OCC(=O)NC(=S)N2CCCc3ccccc32)cc1  28.5%
32. Cc1ccc(S(=O)(=O)N(C(=O)c2ccncc2)c2ccc(OC(=O)c3ccncc3)c3ccccc23)cc1  28.8%
33. O=S(=O)(/N=C/c1c(O)ccc2ccccc12)c1cccs1  29.8%
34. CN1CCN(C2=C(Cl)C(=O)C(c3cnc(N4CCCCC4)s3)=C(Cl)C2=O)CC1  29.9%
35. O=[N+]([O-])c1ccc(N2CCN(c3ccc(Cl)nn3)CC2)c(Cl)c1  29.9%
36. CCOC(=O)C1=C(O)c2ccccc2C(=O)/C1=C\c1ccc(C)cc1  30.2%
37. CC(C)Sc1nnc([C@H](Cc2ccccc2)NC(=O)OC(C)(C)C)o1  30.7%
38. CCOc1cccc(N2C(=O)CC(N3CCN(c4ccc(S(=O)(=O)CC)cc4)CC3)C2=O)c1 (stereo unspecified)  30.9%
39. Cc1cccc(N/C=C/C(=C(C#N)C#N)N(C)C)c1  30.9%
40. CCOC(=O)c1ccc(NC(=O)CSc2nnc(CNc3ccc(C)cc3)n2C)cc1  32.1%
41. Cc1cc(C)cc(-n2nnc(C(=O)NCc3ccccc3)c2N)c1  34.6%
42. Cc1ccc(C)c(NC(=O)c2ccc(OC(=O)c3ccco3)cc2)c1  36.8%
43. CN(C=[N+](C)C)c1cccc2c1C(=O)c1ccccc1C2=O  37%
44. CCOC(=O)C(=CNNc1ccsc1C(=O)OC)C(=O)OCC  37.1%
45. Cc1nc([N+](=O)[O-])c(Br)n1CC(=O)c1ccc(Cl)cc1  37.6%
46. CCOC(=O)C1=Nc2ccccc2C1=[N+]=[N-]  37.8%
47. Cc1ccc(/C=N/Nc2ccnc3cc(Cl)ccc23)c(C)c1  38.3%
48. Cc1ccsc1/C=N/NC(=O)c1ccco1  38.9%
49. CN(C)S(=O)(=O)c1cccc2c1C(=O)c1ccccc1C2=O  39.2%
50. CCOc1ccc(NC2=C(OC)C(=O)c3ccccc3C2=O)cc1  39.5%
51. O=c1cc(-c2ccccc2)[nH]c2nc3ccccc3n12  39.5%
52. CCn1c(C)[n+](CC(O)COCC2CC=CCC2)c2ccccc21 (stereo unspecified)  40%
53. Cc1cc(Cl)c(OCCCCN2CCOCC2)c(Br)c1  40.9%
54. CC(C)NC(=O)/C(C#N)=C/c1cccc(NC(=O)c2ccccc2Cl)c1  41.1%
55. O=C(CC1Sc2ncnn2C1=O)Nc1ccc(Br)cc1 (stereo unspecified)  41.1%
56. CCOC(=O)Nc1ccc2c(C)cc(=O)oc2c1  41.3%
57. CCCCSc1nnc(CCNC(=O)OC(C)(C)C)o1  42.2%
58. O=C(NC1=NCCS1)c1ccc(Cl)s1  42.9%
59. CCCCCOc1ccc(Cn2ccnc2)cc1[N+](=O)[O-]  43%
60. CC(C)CN=C(NS(=O)(=O)c1ccccc1)C(Cl)(Cl)Cl  43.6%
61. Cc1cccc(OC(=O)c2cn(C)nc2C(F)(F)F)c1C  43.7%
62. COc1ccc(-c2nc(N)n(S(=O)(=O)c3ccc(C)cc3)n2)cc1  44.7%
63. CCCCCCC1CCC(C(=O)Nn2c(C)nc3ccccc3c2=O)CC1 (stereo unspecified)  44.8%
64. CCCCC(CC(O)COCCC)c1n[nH]c(=S)n1-c1ccccc1 (stereo unspecified)  44.8%
65. COc1ccc(C2NCCc3c2[nH]c2ccccc32)cc1CSc1nc2ccccc2s1 (stereo unspecified)  45.4%
66. O=C1S/C(=C\c2ccc(N3CCOCC3)o2)C(=O)N1c1ccccc1  45.5%
67. COCCN=C1Sc2nc3ccc(C)cc3cc2CN1Cc1ccco1  45.9%
68. COc1ccc2cc(/C=N/O)c(Cl)nc2c1  46.1%
69. COc1ccc(Nc2ncccc2C(=O)NCc2ccccc2)cc1  46.5%
70. Cn1cnc([N+](=O)[O-])c1S(=O)(=O)c1ccc(Cl)cc1  46.9%
71. Cc1sc(-c2ccncc2)nc1OC(=O)c1ccccc1  47.5%
72. O=[N+]([O-])c1ccc2nc(-c3ccccn3)[nH]c2c1  47.6%
73. COc1ccccc1NC1=C(N2CCCCC2)C(=O)c2ccccc2C1=O  49.1%
74. O=C(/C=C/c1ccc(F)cc1)NCCc1ccc2c(c1)OCCO2  49.3%
75. COCC(=O)n1nc(-c2ccc(Cl)cc2)nc1NCc1ccc(F)cc1  49.8%
